Sm TGR block = inhibitors of Schistosoma mansoni thioredoxin glutathione reductase; purified TGR, DTNB reduction, TNB absorbance 405 nm; Q962Y6; Potency, µM (top dose mostly 114 µM), actives largely listed as inhibitors; AID 485364; actives 3% (n = 360,000); active means well fitted inhibition curve with a large enough effect; inconclusive means small, poorly fitted or top-dose-only effect; inactive means no such curve, though single readings can be large or run the other way; further: nearly all actives have a fitted effect of over 60% in size
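TGR 20 nM + NADPH 100 uM (dispensed conc.), cpd preinc 15 min RT; start with NADPH (500 uM addition) then DTNB (15 mM addition). Kinetic TNB absorbance, 405 nm filter. Four-parameter Hill fit across titration.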
FMDV inh = blocks foot and mouth disease virus | FMDV antiviral cell-based qHTS | Potency, µM (doses to about 57.9 µM), hits mostly inhibitors | actives 1.2% (n = 410,000); calls by dose curve; tested in HEK293T cells; further: read-out not given here; nearly all actives have a fitted effect of over 45% in size
Shiga inhibitor = blocks Shiga toxin action in Vero cells; Vero cells, Shiga toxin protein synthesis inhibition reporter; inhibition, % at 38.7 µM; actives 9.2% (n = 290,000); in the data active means inhibition mostly above about 28%, no sharp cut-off; inactive means mostly below about 43%
CHX counter = affects cycloheximide protein synthesis inhibition readout, counter-screen | cell reporter, cycloheximide protein synthesis inhibition counterscreen | max response, % | actives 12% (n = 300,000); in the data active means max response mostly above about 13%, no sharp cut-off; inactive means mostly below about 14%; further: read at 38.3 µM for the half of the compounds with a filed dose
A number is an active result; - = inactive; ? = inconclusive; . = not tested or not shown; ! = not confirmed by another sample. Compounds with a hit are over-represented: about 12% of the library has one in this group of screens.

SMILES	Sm TGR block	FMDV inh	Shiga inhibitor	CHX counter
CCN(CC)c1ccc(Nc2nc(-c3cccnc3)cs2)cc1	-	-	117.8	36.4
Cc1ccc(-c2onc3ccc(C4OCCO4)cc23)cc1	-	-	71	14
CCCCCn1c(=O)[nH]c2cc(C(=O)Nc3cc(OC)cc(OC)c3)ccc2c1=O	-	-	.	.
CCN(CC)C(=O)Cn1c(SCCOc2ccc(Cl)cc2)nc2ccccc21	-	-	.	.
Cc1oc(-c2cccc(Cl)c2)nc1CN1CCCC(C(=O)N2CCN(c3ccc(F)cc3)CC2)C1 (stereo not given)	-	?	.	.
O=C(NCCOc1ccccc1)c1ccccc1NC(=O)C1CCCO1 (stereo not given)	-	-	-	40.6
N#CC1=C(N)Oc2cc(O)ccc2C1c1cccnc1 (stereo not given)	-	-	-	-
CCC(C)C(=O)Nc1nc2ccc(S(C)(=O)=O)cc2s1 (stereo not given)	-	-	36.8	19.8
CCc1nnc(NS(=O)(=O)c2ccc(N/C=C\C(=O)c3ccc(F)cc3)cc2)s1	.	-	66	47
O=C(NCCCCCCNC(=O)OC1CCS(=O)(=O)C1)OC1CCS(=O)(=O)C1 (stereo not given)	-	-	-	-
O=C(NNc1cccc(Cl)n1)c1ccc(Cl)cc1Cl	-	-	-	24
Cc1noc(/C=C/c2ccco2)c1S(=O)(=O)N1CCC(C(=O)Nc2ccc(F)c(Cl)c2)CC1	-	?	.	.
O=C(NCc1ccco1)c1sc2ccccc2c1Cl	?	-	84	25
COC(=O)c1cccc(Nc2c(-c3ccc(O)c(OC)c3)nc3nc[nH]n23)c1	39.8µM	-	.	.
Cc1ccccc1C(=O)c1cccn1CC(=O)NCc1ccccc1	-	-	30	26
CCOc1ccc(NC(=S)/C(=C(\[O-])c2ccc(C)c([N+](=O)[O-])c2)[n+]2ccccc2)cc1	-	-	41	33
O=C(CCc1ccccc1)N/N=C/c1cccc(O)c1	-	-	-	15
Cc1ccc(-c2csc(NC(=O)C3CSC4(C)CCC(=O)N34)n2)cc1 (stereo not given)	56.2µM	-	.	.
O=C(NCCO)c1cn(C2CCN(Cc3c(F)cccc3Cl)CC2)nn1	.	-	.	.
Cc1nnc(SCC2=C(C(=O)O)N3C(=O)C(NC(=O)Cn4ncc(Cl)c4C)C3SC2)s1 (stereo not given)	3.16µM	-	-	-
CC1(C)CC2CC(C)(CN2/C=C2/CCCCC2=O)C1 (stereo not given)	35.5µM	-	-	-
C(=N\n1cnnc1)/c1ccc(N2CCOCC2)cc1	-	-	-	-
O=S(=O)(NCC(O)c1ccccc1)c1cc(Cl)sc1Cl (stereo not given)	-	-	25	-
Cc1ccc(C(=O)NCCc2nnc3n2CCN(Cc2ccnc4ccccc24)CC3)c(C)c1	.	-	.	.
CN(Cc1ccon1)C(=O)CCc1nnc(Cc2ccc(-c3ccccc3)cc2)o1	-	-	36.8	23.5
SMILES	Sm TGR block	FMDV inh	Shiga inhibitor	CHX counter
CCc1ccc(C(=O)NCc2ccc(Cl)cc2)cc1	-	-	-	15.0
CCOC(=O)C1CCCCN1C(=O)c1cnn(-c2nccc(-c3cc(C)sc3C)n2)c1C1CC1 (stereo not given)	.	-	.	.
CCc1cccc2cc(C(O)CNC(C)(C)C)oc12 (stereo not given)	.	.	-	-
CN1CCSc2ccc(C(=O)NCc3ccccc3F)cc21	-	-	35.0	27.5
Cc1[nH]c2ccccc2c1C(=O)C(=O)NC1CC1	-	-	94	48
O=C1Nc2ccccc2/C1=C\C(=O)c1ccccc1	?	32µM	-	-
CCc1cccc(NC(=O)CCS(=O)(=O)c2ccc(C)cc2)c1	-	-	.	.
O=C(Nc1ccc2c(c1)OCO2)N1CCCC1	-	-	55	-
CCOC(=O)N1CCN(Cc2nc3cc(NC(=O)c4ccccc4Cl)ccc3n2C(C)C)CC1	-	?	.	.
Cc1ccc(CC2C(=O)N(C)C(=O)N(C)C2=O)s1	39.8µM	-	-	-
Cc1ccccc1CS(=O)(=O)c1nnc([C@H](CC(C)C)NC(=O)OC(C)(C)C)o1	2µM	?	-	-
Cc1cc(C)n(CC(=O)N/N=C/c2cccs2)n1	-	-	79.0	39.7
Cc1ccc(C(=O)CC(=O)c2cc(Cl)ccc2O)cc1	-	-	121	35
Cc1ccc(-n2ncc(C(=O)NCc3ccc4c(c3)OCO4)c2C2CCN(C(=O)OC(C)(C)C)CC2)c(C)c1	-	-	.	.
Cc1ncc(/C=C2\C(=O)Nc3ccccc32)[nH]1	-	-	40	26
Cc1occc1C(=O)N(C)CC1CCCN(CCc2ccc(Cl)cc2)C1 (stereo not given)	.	-	.	.
O=C(Cn1c(SCCOc2ccccc2Cl)nc2ccccc21)N1CCCCC1	-	-	.	.
COc1ccc(NC(=O)c2c(NCc3sccc3C)sc3c2CCCCC3)c(OC)c1	13µM	-	.	.
C#CCOCCOCCOCCNc1nc(N2CCN(C(=O)[C@H]([C@@H](C)CC)n3cc([C@@H](N)Cc4ccc(O)cc4)nn3)CC2)nc(N2CCN(C(=O)[C@H](CCCCN)n3cc([C@@H](N)CC(C)C)nn3)CC2)n1	12.6µM	.	-	34.8
Cc1ccc(-c2nc3nc(C)cc(N4CCN(c5cc(Cl)ccc5C)CC4)n3n2)cc1	-	-	.	.
COc1cccc(C(=O)Nc2cc(-c3ccccc3)nn2-c2ccccc2)c1	?	-	.	.
COc1ccc(OC)c2c1sc(=NC(=O)c1ccco1)n2C	-	-	-	-
Cc1ccc(-n2c(=O)[nH]c3cc(C(=O)NCc4ccccc4)ccc3c2=O)cc1	-	-	.	.
C=C[C@@]1(C)CC(=O)[C@@]2(O)[C@@]3(C)[C@@H](O)CCC(C)(C)[C@@H]3[C@H](O)[C@H](OC(C)=O)[C@@]2(C)O1	.	-	.	.
COc1ccc2nc(NC(=O)Nc3cccc4ccccc34)sc2c1	-	-	-	-
SMILES	Sm TGR block	FMDV inh	Shiga inhibitor	CHX counter
COc1cccc(/C=N/NC(=O)CCCC(=O)Nc2ccc(Br)cc2)c1	-	-	-	-
O=C(NCc1ccccc1)C(=O)Nc1cccc(C(=O)O)c1	-	11µM	158	61
O=C(NCc1ccc(F)cc1)c1cc2ccccn2n1	-	-	-	24
CC(=O)c1ccc(N2C(=NC(=O)C3CCCO3)SC3CS(=O)(=O)CC32)cc1 (stereo not given)	-	-	-	-
CC(C)c1ccc(CN(C(=O)/C=C/c2ccco2)C2CCS(=O)(=O)C2)cc1 (stereo not given)	3.5µM	-	-	-
COc1cccc(-n2cc(C(=O)Oc3cccc(C(F)(F)F)c3)c3ccccc3c2=O)c1	-	-	.	.

Screening results from PubChem.
